# According to PubChem BioAssay (NCATS):
# Records with an inconclusive call do not appear. A call without a number means that no potency is given here. A number with no mark means an inactive call. Activity calls are given as the source filed them. The call rests on the fitted dose curve; in most records, active means well fitted inhibition curve with a large enough effect; inconclusive means small, poorly fitted or top-dose-only effect; inactive means no such curve, though single readings can be large or run the other way.
# Experiments:
# [1] = system: Zika virus NS2B-NS3 protease (unlinked complex); test: Primary screen GU Rhodamine qHTS for Zika virus inhibitors: Unlinked NS2B-NS3 protease assay (AID 1347159); further: nearly all actives have a fitted effect of over 60% in size
# In short: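 Percent inhibition came from the 15-min rise in Rhodamine110 fluorescence (1.5 microM substrate, ~15% conversion), normalized to no-inhibitor and no-enzyme wells and Hill-fitted. Unlinked protease, 25 nM, pH 8.0 Tris buffer; compounds up to 114 microM, 15-min preincubation.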
# [2] = system: Zika virus NS2B-NS3 protease (linked construct); test: Primary screen NINDS Rhodamine qHTS for Zika virus inhibitors (AID 1347160); further: nearly all actives have a fitted effect of over 55% in size
# In short: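 Rhodamine110-peptide cleavage (1.5 µM substrate) by 25 nM linked NS2B-NS3 enzyme at pH 8.0 (Tris, Tween 20), after 15 min RT preincubation with compounds; 15-min fluorescence change normalized to controls and Hill-fitted.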
Structure (SMILES),Potency [1],Potency [2],"activity change, negative = inhibition [1]","activity change, negative = inhibition [2]"
CCc1nc(C(N)=O)c(Nc2ccc(N3CCC(N4CCN(C)CC4)CC3)c(OC)c2)nc1NC1CCOCC1,inactive,inactive,,
C=C1C(=O)OC2/C=C(\C)CC/C=C(\C(=O)O)CC/C=C(\C)CCC12 (stereo not drawn),inactive,inactive,,
C=C1CC[C@H]2[C@@](C)(CCC[C@@]2(C)C(=O)O)[C@@H]1CCC(C)CCO (stereo partly drawn),inactive,inactive,,
C=C1CC/C=C(/CO)C(=O)C[C@@H]2[C@@H]1CC2(C)C,inactive,inactive,,
CCC[C@@H]1C[C@@H](C(=O)N[C@H](C(C)Cl)[C@H]2O[C@H](SC)[C@H](O)[C@@H](O)[C@H]2O)N(C)C1 (stereo partly drawn),inactive,inactive,,
CC(C)(C)c1cc(CN2CCN(CC(O)c3ccc(Cl)cc3)CC2)cc(C(C)(C)C)c1O (stereo not drawn),inactive,inactive,,
C=C(C)[C@@H]1CC[C@](C)(O)[C@@H](OC(=O)c2ccccc2)C1,inactive,inactive,,
C=C1CCC[C@]2(C)C[C@]3(O)OC(=O)C(C)=C3C[C@@H]12,inactive,inactive,,
C[C@]12CC[C@@H]3c4ccc(O[C@@H]5O[C@H](C(=O)O)[C@@H](O)[C@H](O)[C@H]5O)cc4CC[C@H]3[C@@H]1CCC2=O,inactive,inactive,,
COC(=O)[C@@H]1C2CC3c4[nH]c5ccccc5c4CCN3CC2CC[C@@H]1O (stereo partly drawn),inactive,inactive,,
CC1CCC2C(C(=O)O)=CC3C(O)C(C)(C)CC123 (stereo not drawn),inactive,inactive,,
CC(C)CC1(C(=O)OCc2ccc(O[C@@H]3O[C@H](CO)[C@@H](O)[C@H](O)[C@H]3O)cc2)CC(=O)OC(C(=O)O)CC(=O)OCC2OC(O1)C(OC(=O)/C=C/c1ccc(O)cc1)C(O)C2O (stereo partly drawn),inactive,inactive,,
CC(=O)O[C@@H]1[C@H](O[C@@H]2O[C@H](CO)[C@@H](O)[C@H](O)[C@H]2O)[C@@H](O[C@@H]2O[C@@H](C)[C@H](O)[C@@H](O[C@@H]3O[C@H](CO)[C@@H](O)[C@H](O)[C@H]3O)[C@H]2O)[C@H](OC(=O)C23CCC4(C)C(=CCC5C6(C)CC(O)C(O[C@@H]7O[C@H](C(=O)O)[C@@H](O)[C@H](O)[C@H]7O)C(C)(C(=O)O)C6CCC54C)C2CC(C)(C)CC3O)O[C@@H]1C (stereo partly drawn),,,7.44% [at 19.1 µM],3.1% [at 10.7 µM]
CC(=O)OC[C@]12[C@H](OC(C)=O)C(=O)[C@@H]3[C@@H](OC(C)=O)[C@@]14O[C@@]3(C)COC(=O)c1cccnc1[C@@H](C)[C@H](C)C(=O)O[C@@H]([C@H](OC(C)=O)[C@@H]2OC(C)=O)[C@]4(C)O,inactive,inactive,,
C/C(=C/CO)CC[C@@H]1[C@@]2(C)CCC[C@](C)(C(=O)O)C2CC[C@@]1(C)O (stereo partly drawn),inactive,inactive,,
COc1c(C)c(C(=O)c2ccc(N)c(C(=O)O)c2)n2ccccc12,inactive,inactive,,
CN1C(=O)c2ccccc2-n2c(nc3ccccc3c2=O)[C@@]12O[C@H]2c1ccccc1,inactive,inactive,,
COC1(CC(C)C)NC(=O)C(O)(Cc2ccccc2)NC1=O (stereo not drawn),inactive,inactive,,
COC(=O)C1=CO[C@@H](O[C@@H]2O[C@H](CO[C@@H]3O[C@H](COC(=O)/C=C/c4ccc(O)cc4)[C@@H](O)[C@H](O)[C@H]3O)[C@@H](O)[C@H](O)[C@H]2O)[C@@H]2C(CO)=CC[C@H]12,inactive,inactive,,
CNc1nc(Nc2cnn([C@H]3CCN(C4COC4)C[C@@H]3F)c2Cl)ncc1C(F)(F)F,inactive,inactive,,
OCc1ccccc1O[C@@H]1O[C@H](CO)[C@@H](O)[C@H](O)[C@H]1O,inactive,inactive,,
COc1cc(C2c3cc(O)c(OC)cc3CC(CO)C2CO)ccc1O (stereo not drawn),inactive,inactive,,
CCC(=O)N[C@@H]1Cc2ccccc2[C@H](c2ccccc2)C1,inactive,inactive,,
CN(NC(=O)CC(=O)NN(C)C(=S)c1ccccc1)C(=S)c1ccccc1,inactive,inactive,,
O=C1N(CC2CCCCN2)CCN1c1ccccc1 (stereo not drawn),inactive,inactive,,
COC1=CC(=O)O[C@@H](/C=C/c2ccccc2)[C@@H]1O,inactive,inactive,,
C=C1CCC(OC(C)=O)C2(C)CC3(O)OC(=O)C(C)=C3CC12 (stereo not drawn),inactive,inactive,,
C[C@@H]1CC[C@]2(C)C3(C)CC[C@@]2(OC3=O)[C@@]12C[C@H](c1ccoc1)OC2=O,inactive,inactive,,
CC1CCC2(C)C(CC(O)C(O)C23CO3)C1(C)CCC1=CC(=O)OC1O (stereo not drawn),inactive,inactive,,
